# Hits are enriched below; roughly 1.1% of the tested compounds scored in any of these assays.
# CIT2 TOR yeast: modulators of CIT2-GFP expression in yeast, primary screen, S. cerevisiae, GFP fusion, multiplex flow cytometry, MLPCN library | S. cerevisiae CIT2-GFP strain, 3 h; 100 means same as DMSO wells | GFP response vs DMSO, % at 10 µM | 320,000 tested, 0.065% active | AID 2029, 2009;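 active means GFP response relative to DMSO above a set limit, near the screen mean plus 3 SD, cut at about 150% in these data; inconclusive means Fewer than 70 cells measured for a yeast strain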;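 further: ratio of well median GFP fluorescence to mean of DMSO wells on the plate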
# AGP1 TOR yeast: modulators of AGP1-GFP expression in yeast TOR pathway, primary screen, cell-based, multiplex flow cytometry, S. cerevisiae, MLPCN library; GFP response vs DMSO, % at 10 µM; 320,000 tested, 0.02% active; 3 h; GFP as percent of DMSO wells;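 active means GFP response relative to DMSO above a set limit, near screen average plus 3 SD, cut at about 150% in these data; inconclusive means fewer than 70 cells counted for the yeast strain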;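 further: median GFP channel fluorescence of the gated AGP1 strain per well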
# RPL19A TOR yeast: RPL19A-GFP expression modulators in yeast, primary screen, cell-based, S. cerevisiae, multiplex flow cytometry, MLPCN; S. cerevisiae RPL19A-GFP strain, 3 h; stronger effect = lower value; 330,000 tested, 0.3% active; percent response vs DMSO, % at 10 µM;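 active means percent response vs DMSO below 50%; inconclusive means fewer than 70 events counted for the yeast strain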;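 further: median channel GFP fluorescence of the barcoded RPL19A-GFP strain; ratio of sample median GFP to plate DMSO average so 100% = DMSO; lower means less RPL19A-GFP as with rapamycin TOR inhibition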
# VLA-4 inh: inhibition in human VLA-4 binding assay, primary screen, VLA-4 allosteric modulator project, MLPCN library, flow cytometry, VLA-4 expressing cells. AID 2557, 2010. 330,000 tested, 0.2% active. inhibition, % (about 7 µM as worked out from the volumes in the protocol). Integrin alpha-4 (Homo sapiens), P13612. ligand binding flow cytometry; in the data active means inhibition above about 50%
# Target sequence (P13612 whole entry, looked up): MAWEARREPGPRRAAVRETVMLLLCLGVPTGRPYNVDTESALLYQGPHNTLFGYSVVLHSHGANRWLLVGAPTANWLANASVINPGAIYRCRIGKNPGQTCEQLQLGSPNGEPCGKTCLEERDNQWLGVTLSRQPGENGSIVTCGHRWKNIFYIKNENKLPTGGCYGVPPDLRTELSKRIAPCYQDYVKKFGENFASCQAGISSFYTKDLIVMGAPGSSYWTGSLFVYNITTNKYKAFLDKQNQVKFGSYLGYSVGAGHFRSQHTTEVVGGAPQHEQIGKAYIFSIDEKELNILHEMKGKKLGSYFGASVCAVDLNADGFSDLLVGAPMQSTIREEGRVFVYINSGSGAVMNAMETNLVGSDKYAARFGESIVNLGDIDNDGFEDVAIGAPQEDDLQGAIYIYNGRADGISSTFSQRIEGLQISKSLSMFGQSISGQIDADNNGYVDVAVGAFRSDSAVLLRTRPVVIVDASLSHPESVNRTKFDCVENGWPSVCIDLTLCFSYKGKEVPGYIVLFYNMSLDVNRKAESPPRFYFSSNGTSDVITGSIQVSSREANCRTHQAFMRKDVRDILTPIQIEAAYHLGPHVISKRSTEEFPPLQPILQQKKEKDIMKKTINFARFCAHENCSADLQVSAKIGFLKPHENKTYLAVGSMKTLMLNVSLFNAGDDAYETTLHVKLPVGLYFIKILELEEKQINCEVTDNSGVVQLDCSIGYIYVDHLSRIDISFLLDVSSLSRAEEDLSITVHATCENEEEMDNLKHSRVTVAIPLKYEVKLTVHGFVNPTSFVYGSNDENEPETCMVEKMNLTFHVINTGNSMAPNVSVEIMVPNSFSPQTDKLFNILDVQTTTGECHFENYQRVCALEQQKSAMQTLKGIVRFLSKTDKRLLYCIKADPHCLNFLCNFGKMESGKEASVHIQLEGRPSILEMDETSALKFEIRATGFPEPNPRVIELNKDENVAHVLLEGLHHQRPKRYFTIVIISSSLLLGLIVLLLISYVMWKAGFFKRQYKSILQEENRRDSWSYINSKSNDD
# MEP2 TOR yeast: modulators of MEP2-GFP levels in yeast, primary screen, S. cerevisiae, multiplex flow cytometry, MLPCN library; S. cerevisiae MEP2-GFP strain, 3 h; 100% = DMSO control level; GFP response vs DMSO, % at 10 µM; 330,000 tested, 0.51% active; AID 2016, 2009;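 active means GFP response versus DMSO above a set limit, roughly screen mean plus 3 SD, cut at about 180% in these data; inconclusive means fewer than 70 cells counted for a yeast strain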;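 further: median GFP fluorescence of the barcode-gated MEP2-GFP cells per well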
# LAP4-GFP MLPCN: modulators of LAP4-GFP expression in yeast, primary screen, S. cerevisiae, multiplex flow cytometry, MLPCN library; 320,000 tested, 0.34% active; GFP response vs DMSO, % at 10 µM; 3 h; median GFP as percent of DMSO wells; AID 2023, 2009;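 active means GFP response vs DMSO above a set limit, about the screen mean plus 3 SD, cut at about 150% in these data; inconclusive means under 70 cell events counted for the yeast strain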
# VLA-4 allo CP: retest of VLA-4 allosteric modulators, confirmation, cell-based, cherry-picked plates, U937, HUTS-21 LIBS antibody; U937 cells, HUTS-21 LIBS mAb binding, flow cytometry; LDV ligand present at threefold Kd; AID 2813, 2010; 1,300 tested, 2% active; shares compounds with VLA-4 inh; inhibition, % at 6.7 µM; in the data active means inhibition above about 40%;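 further: 0% = ligand without compound and 100% = no ligand background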
# Active calls of the source: *; i = inactive; u = inconclusive; x = no result shown.
SMILES,CIT2 TOR yeast,AGP1 TOR yeast,RPL19A TOR yeast,VLA-4 inh,MEP2 TOR yeast,LAP4-GFP MLPCN,VLA-4 allo CP
CC(C)C(=O)Nc1c2c(nn1-c1ccc(F)cc1)CSC2,98,97,95,5,94,91,x
C/C(=N\NC(=O)Cn1nnc2ccccc21)c1ccco1,94,93,94,0,111,99,x
CCn1c(-c2ccc(-c3ccccc3)cc2)c[nH]c1=S,u,u,u,93*,u,u,9
CCc1cccc(NS(=O)(=O)c2c(C)nc3scc(C)n3c2=O)c1,105,98,103,3,110,106,x
CCOc1ccc(CNC(=O)CN2C(=O)C(c3ccccc3)Oc3cccnc32)cc1 (centres undefined),107,97,95,5,104,89,x
CCOC(=O)N1CCC(N2Cc3cccc(C(=O)NCc4ccc(C)cc4)c3C2=O)CC1,103,107,112,50*,107,99,14
CCOC(=O)c1c(NC(=O)CSc2nc3ccc(C)cc3[nH]2)sc2c1CC(C)(C)NC2(C)C,79,99,88,-27,97,112,x
OCCC1CN(Cc2cnc(-c3ccccc3)s2)CCN1C1CCCCC1 (centres undefined),100,107,103,-6,107,97,x
COc1ccc(S(=O)(=O)N2CCCC(C(=O)NCc3cccnc3)C2)cc1OC (centres undefined),101,111,96,51*,99,100,2
Cc1ccc(C(=O)N/C(=C/c2cccnc2)C(=O)N2CCCCCC2)cc1,101,102,97,12,102,110,x
Cc1nc2cc(-c3ccc(Cl)cc3)nn2c(C)c1CCC(=O)NCc1ccco1,94,101,100,52*,98,114,18
O=C(NCc1ccc(F)cc1)C1CCN(S(=O)(=O)N2CCCC2)CC1,u,u,u,5,u,u,x
COc1ccc(NC(=O)Cn2cc(C(C)=O)c3ccccc32)cc1,98,98,99,7,96,106,3
CC(C)C[C@H](NC(=O)[C@@H]1Cc2c([nH]c3ccccc23)C2c3ccccc3C(=O)N21)C(=O)N1CCC[C@@H]1C(=O)O (some centres undefined),100,100,98,-10,98,100,x
CCN(CC)C(=S)SCC(=O)c1ccccc1,x,97,100,-15,95,111,x
COc1ccc2c(c1)cc(C(=O)N[C@@H](CCSC)C(=O)N1CCC(C(=O)O)CC1)n2C,102,102,104,11,106,90,x
O=C(CNC(=O)c1ccccc1)NCCCSc1ccccc1,109,103,103,3,106,94,x
O=C1CCCc2ccccc2N1Cc1ccc(F)cc1,94,98,97,52*,106,91,1
O=C(NCCCn1ccnc1)c1ccc(-c2ccccc2)cc1,104,105,103,45,103,108,0
O=C(c1ccco1)N1CCN(C(=O)c2cc(-c3ccncc3)nc3ccc(Br)cc23)CC1,106,98,95,-1,95,93,2
Nc1nc(NCCCN2CCOCC2)nc(Nc2cccc(Cl)c2)c1[N+](=O)[O-],109,126,98,6,105,120,x
O=C(O)c1cccc(NS(=O)(=O)c2cccc3cccnc23)c1,94,99,99,50*,111,101,18
CCC(=O)c1cn(CC(=O)Nc2ccc(C)cc2C)c2ccccc12,105,103,108,-1,112,100,0
Cc1cc(Cl)ccc1NC(=S)NCc1ccc(F)cc1,106,102,106,-6,96,91,x
COc1cc(-c2cc(C(=O)N3CCN(c4ccccn4)CC3)c3ccccc3n2)cc(OC)c1OC,103,108,101,-6,110,109,-6
SMILES,CIT2 TOR yeast,AGP1 TOR yeast,RPL19A TOR yeast,VLA-4 inh,MEP2 TOR yeast,LAP4-GFP MLPCN,VLA-4 allo CP
CCCOc1ccc(-c2c(C(=O)N/N=C/C3CC=CCC3)nnn2-c2nonc2N)cc1 (centres undefined),114,110,103,20,108,91,x
CCCOc1ccc(C(=O)NNC(=S)NC(C)=O)cc1,101,109,108,31,117,137,x
CC1(C)C(C(=O)O)N2C(=O)C(NC(=O)Cc3ccccc3)C2S1=O (centres undefined),97,97,99,59*,101,101,-8
Cc1ccc(S(=O)(=O)N2CCN(C(=O)c3c(C)nn(-c4ccccc4)c3Cl)CC2)cc1,101,104,99,8,103,106,x
CCOC(=O)c1c(S(=O)(=O)NCC(=O)NCc2ccccc2Cl)c(C)n(C)c1C,95,96,99,17,92,89,x
COc1ccccc1CC(=O)N1CCN(S(=O)(=O)c2ccccc2)CC1,x,98,108,-6,109,88,x
CC(=O)[C@@]1(O)CC[C@H]2[C@@H]3CCC4=CC(=O)CC[C@]4(C)[C@H]3[C@@H](O)C[C@@]21C,77,83,97,53*,104,126,3
CCCCC[C@@H]1C=C(C(=O)O)[C@H](c2ccc(C)cc2)N1S(=O)(=O)c1ccc(C)cc1,83,100,102,-9,97,105,x
CCCCN(C)C(=S)Nc1ccc2nc3n(c(=O)c2c1)CCCCC3,94,94,94,5,99,97,x
N#Cc1ccccc1Cn1cc(/C=C/[N+](=O)[O-])c2ccccc21,89,98,93,42,84,156*,31
COc1ccc(Cc2nc3ccc(S(N)(=O)=O)cc3[nH]2)cc1OC,100,95,99,102*,101,98,-1
CCCCNC(=O)/C(C#N)=C/c1ccc(C(=O)OC)cc1,85,87,84,4,91,89,21
CCC(=O)c1cn(CC(=O)Nc2c(C)cccc2C)c2ccccc12,115,105,110,14,110,91,7
O=C(CCN1C(=O)C2CC=C(Cl)CC2C1=O)NCc1ccco1 (centres undefined),98,99,104,-8,100,95,x
O=c1c2[nH]c3ccc(Br)cc3c2ncn1CCCn1ccnc1,113,106,99,3,113,108,7
O=C(c1ccccc1)c1ccc2nc(N3CCN(C(=O)c4ccco4)CC3)c3nncn3c2c1,104,103,98,55*,104,97,-5

# Bioassay records deposited in PubChem BioAssay by NMMLSC.
